Abeta yeast res: qHTS for compounds that reverse cellular toxicity of Amyloid beta (A-beta) peptide in yeast: Primary Screen | yeast expressing A-beta42, growth rescue, OD600, 48 h; response scale: 0% DMSO, 100% iron-clioquinol control | Potency, µM (highest dose often 46.1 µM), usual class: activators | actives 0.063% (n = 410,000) | AID 1347071, 2019; further: nearly all actives have a fitted effect of over 55% in size
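Yeast growth medium received pinned compounds, then yeast cells expressing toxic A-beta were added; plates incubated at 30 C for 48 hr. Growth read as absorbance at 600 nm, normalized to DMSO and equimolar FeCl3 plus clioquinol controls.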
Mito fusion yeast: qHTS Assay for Small Molecule Inhibitors of Mitochondrial Division or Activators of Mitochondrial Fusion; S. cerevisiae fusion-defective mutant growth rescue, CellTiterGlo 48 h; Potency, µM (series often up to 46.1 µM), without a hit: at the highest dose growth rescue (activation), most hits filed as activators; actives 0.23% (n = 320,000); AID 485298, 2010; further: % of control where 0% means no effect; nearly all actives have a fitted effect of over 45% in size
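Yeast fusion mutant, YPEG (non-fermentable carbon), compound, 48 h at 37C non-permissive; CellTiterGlo added, 10 min RT, luminescence read. Rescued growth = division inhibition.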
FUS yeast rescue: qHTS for Suppressors of FUS Proteinopathy: Primary screen using FUS-linked yeast assay; S. cerevisiae FUS-expressing, growth rescue, OD600, 24 h; Potency, µM (titrated, usually from 76.6 µM), usual class: activators; actives 0.24% (n = 390,000); AID 1347120, 2019;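 further: plate controls were DMSO vehicle for no effect and reference control for full effect; nearly all actives have a fitted effect of over 55% in size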
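Restored growth of FUS-toxic S. cerevisiae, read as 600 nm absorbance after 24 h at 30C in galactose medium (starting OD 0.005). Controls CP55940 and DMSO.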
TDP-43 yeast inh: qHTS of TDP-43 Inhibitors | actives 1.8% (n = 410,000) | TDP-43 expressing yeast growth rescue, BacTiter-Glo, 24 h | AID 652104, 2013 | Potency, µM (titrated, usually from 46.1 µM), without a hit: at the top dose growth rescue (activation), most hits filed as activators; further: % of control where 0% means no effect; nearly all actives have a fitted effect of over 50% in size
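Yeast expressing TDP-43 (pregrown in raffinose, seeded at OD600=0.02 in galactose medium) exposed to compounds 24 hr at 30 deg C. Growth read by BacTiter-Glo luminescence; rescue of toxicity appears as increased signal.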
aSyn yeast inh: qHTS of alpha-syn Inhibitors; AID 652106, 2013; Yeast expressing alpha-synuclein, growth rescue, BacTiter-Glo, 24 h; Potency, µM (series often up to 46.1 µM), inactives show at the top dose growth rescue (activation), actives largely listed as activators; actives 0.14% (n = 370,000); further: % of control where 0% means no effect; nearly all actives have a fitted effect of over 65% in size
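Galactose-induced alpha-syn yeast (OD600=0.02, raffinose-pregrown) + pinned cpd, 24 hr, 30 deg C; growth by BacTiter-Glo luminescence. Growth restoration scores as activation.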
Active calls of the source: *; i = inactive; ? = inconclusive; . = no result shown; [ ] = another dose, or the depositor's remark. Rows were chosen to be rich in hits. Some 2.2% of all compounds tested hit in one or more screens of this group. The call rests on the fitted dose curve; in most records, active means well fitted curve in the direction sought with a large enough effect; inconclusive means small, poorly fitted or top-dose-only effect, or another doubt; inactive means no such curve, though single readings can be large; an effect the other way counts as inactive or inconclusive. Potency means the concentration at half of the fitted maximal effect.

SMILES	Abeta yeast res	Mito fusion yeast	FUS yeast rescue	TDP-43 yeast inh	aSyn yeast inh
Fc1ccc(-c2cc(-c3cccs3)cc(-c3ccccc3)n2)cc1	i	3.8%	i	20.4%	7.4%
OC(c1ccccc1)c1nc(-c2cccc(F)c2)cs1 (stereo not given)	i	.	i	?	24.7%
COc1cc(Br)c(CC(=O)NO)cc1OC	.	.	.	.	1.8%
COc1cc(/C=C/c2ccc(O)cc2)cc(OC)c1	i	6.5%	i	28.2µM*	-19.0%
CCCNC(=O)c1ccc(COc2cccc3ccccc23)o1	i	27.4%	i	17.8µM*	-7.9%
Cc1nc(N2CCN(C(=O)c3ccco3)CC2)nc2c1C(=O)CC(C)C2 (stereo not given)	i	-2.5%	i	?	-1.2%
CCOC(=O)C1CCCN(S(=O)(=O)c2ccc3c(c2)CC(C)N3C(=O)C2CC2)C1 (stereo not given)	i	12.4%	i	10.9%	9.7%
CCOC(=O)C1CCCN(C(=O)c2cc(-c3ccccc3)cs2)CC1 (stereo not given)	i	.	i	17.8µM*	-4.9%
COc1ccc(Cl)cc1NC(=O)COC(=O)Cc1cccs1	i	0.6%	i	10µM*	6.9%
COc1ccc(N2CCN(C(=O)c3cc4cc5ccc(Cl)cc5nc4o3)CC2)cc1	i	.	i	-3.2%	.
CCCCCCCc1n[nH]c(=S)n1Cc1ccccc1	?	11.5%	i	15.8µM*	1.8%
COc1ccc(NC(=O)c2csc3c2CCCC3)cc1	i	16.5%	i	-7.6%	0.3%
CCc1ccc(NC(=S)N(Cc2ccccc2)Cc2ccccn2)cc1	12.6µM*	3.2%	i	?	-8.7%
CSc1ccccc1NC(=O)COc1ccc(Cl)cc1C	i	11.9%	.	15.8µM*	-13.2%
COc1ccc(-n2nc([N+](=O)[O-])c(=NCCc3ccccc3)n2O)cc1	i	15.0%	.	12.6µM*	7.8%
Cc1ccc(C)c(N2CCN(C(=O)c3ccc(-c4nc(COc5ccccc5)c(C)o4)cc3)CC2)c1	i	.	i	11.4%	.
CCc1ccccc1NC(=O)/C(C#N)=C/c1ccc(Sc2ccccc2)o1	i	11.2µM*	i	-3.5%	2.2%
Cc1cccc(NC(=O)CSc2nc3ccccc3nc2N2CCCCC2)c1C	i	.	i	-0.7%	.
COc1ccc(N2CCN(C(=O)CSc3c4c(nc5ccc(Cl)cc35)CCCC4)CC2)cc1	i	.	?	31.6µM*	.
CC(C)c1ccc(N(CC(=O)O)S(=O)(=O)c2ccc3[nH]c(=O)c(=O)[nH]c3c2)cc1	i	.	i	-10.8%	.
CN1CCc2[nH]c3ccc(Cl)cc3c2C1	.	.	.	.	25.0%
CCOc1ccc(-n2c(C)cc(C(=O)CCl)c2C)cc1	i	-7.2%	i	8.91µM*	-21.6%
CC(C)(Cc1cc(CC(C)(C)C(=O)O)cc(C(C)(C)C)c1)C(=O)O	i	2.8%	i	35.5µM*	3.3%
O=C(O)CCc1cccc2ccccc12	.	.	.	.	2.0%
O=C(Nc1cccc(C(F)(F)F)c1)c1cnn(-c2cccc(F)c2)c1C1CCNCC1	i	.	i	14.2%	.
SMILES	Abeta yeast res	Mito fusion yeast	FUS yeast rescue	TDP-43 yeast inh	aSyn yeast inh
O=C(CCn1nnc2ccccc21)N1CCN(c2ccccc2F)CC1	.	.	i	.	.
COc1ccc(-c2nc(C)c(CCNC(=O)c3ccccc3Br)s2)cc1OC	i	.	i	11.2µM*	.
CC1CCN(S(=O)(=O)c2ccc3c(c2)CC(C)N3C(=O)C2CCC2)CC1 (stereo not given)	.	?	?	17.8µM*	12.2%
CCOc1cc2c(cc1O)CCC1C2CCC2(C)C(O)CCC12 (stereo not given)	i	.	.	15.8µM*	0.7%
COc1ccccc1CCNC(=O)c1ccc(Br)s1	i	3.0%	i	14.1µM*	11.7%
O=C(Nc1nccs1)C1CCN(S(=O)(=O)c2c(Cl)cccc2Cl)CC1	?	19.0%	i	14.1µM*	4.7%
COc1cccc(C(=O)Nc2cccc(NC(=O)c3ccccc3Cl)c2)c1	i	12.9%	?	?	-1.3%
Clc1ccc(-c2nnc(-c3cccnc3)o2)cc1	i	2.6%	i	12.6µM*	-3.6%
COc1ccc(-c2nn(C)c3sc(C(=O)N4CCOCC4)cc23)cc1OC	i	10.5%	i	12.5%	1.2%
COc1ccc(Nc2nnc(SCC(=O)/C=C3/N(C)c4ccccc4C3(C)C)s2)cc1	i	?	.	11.2µM*	14.1%
COc1ccc(CN2C(=O)c3ccccc3C2c2nnnn2Cc2ccccc2)cc1 (stereo not given)	i	.	i	?	5.9%
COC(=O)C1=CN(c2ccc(OC)cc2)C(N)=C(C#N)C1c1ccc(OC)cc1 (stereo not given)	i	.	?	2.5%	10.9%
O=C1CC(N2CCN(c3ccc(Cl)cc3)CC2)C(=O)N1c1ccc(F)cc1 (stereo not given)	?	-5.0%	i	0.0%	9.4%
COCc1cccc(-c2csc(C(N)c3ccc(F)c(F)c3)n2)c1 (stereo not given)	i	.	i	15.5%	0.4%
Cc1noc(C)c1COc1ccc(C(=O)N2CCN(c3cccc(Cl)c3)CC2)cc1	i	-11.8%	i	22.4µM*	10.3%
S=c1[nH]nc(-c2ccc(Cl)cc2)n1/N=C/C=C/c1ccco1	5.01µM*	1.8%	?	-20.6%[1.82 µM]	14.7%
O=c1c2cccnc2n(Cc2ccccc2F)c(=O)n1Cc1ccc(F)cc1	i	.	i	7.5%	.
CCOC(=O)c1nn(-c2ccc(C)cc2)cc1C(=O)c1ccccc1	i	-6.8%	i	12.6µM*	.
Cc1ccc(/C=N/NC(=O)c2ccccc2OCc2ccc(F)cc2)o1	i	-4.4%	i	11.8%	-5.9%
Cc1cc(Cl)ccc1NC(=S)NCc1ccc(F)cc1	i	-9.0%	i	17.8µM*	-8.3%
COc1cccc2c1Oc1ncccc1N(C(=O)CCC(=O)NCc1ccc(N(C)C)cc1)C2	i	.	i	6.9%	.
COc1ccc(N2CCN(C(=O)c3ccc(N(C)S(=O)(=O)c4ccc(C)cc4)cc3)CC2)cc1	i	10.3%	?	12.6µM*	1.8%
CCCCNC(=O)NS(=O)(=O)c1ccc(NC(=O)CSc2ncnc3scc(-c4ccc(C)cc4)c23)cc1	.	.	i	.	.
O=C1[C@@H]2CSC(c3ccc(F)cc3)N2C(=O)N1c1ccc(Cl)cc1 (stereo not given in full)	i	.	i	14.1µM*	.
Cc1ccc(S(=O)(=O)N2CCN(c3nc(-n4cncn4)nc4ccccc34)CC2)cc1	.	.	.	.	3.8%
CC(=O)c1ccc(NC(=O)c2nc(-c3ccccc3)n(-c3ccccc3)n2)cc1	i	.	i	17.8µM*	.
O=C(COC(=O)/C=C/c1ccc(Cl)c(Cl)c1)NC1CCCC1	i	0.7%	i	10µM*	-13.0%[1.84 µM]

Bioassay records deposited in PubChem BioAssay by National Center for Advancing Translational Sciences (NCATS).
